Measurements from PubChem BioAssay (Tox21).
“And” between values parts separate entries of the source, which are not always exact repeats. Equal values may be shown once. Results filed as inconclusive are left out. Where a structure was tested more than once in an assay, its records may differ in their call. The source made the active and inactive calls. Unless noted, the call rests on the fitted dose curve; in most records, active means well fitted curve in the direction sought with a large enough effect in the repeat runs; inconclusive means weak or mixed curves; inactive means no such curve, though single readings can be large; an effect the other way counts as inactive or inconclusive.

Key:
[1] = Human pregnane X receptor (PXR) small molecule agonists, qHTS cell viability counter screen (AID 1346977); further: nearly all actives have a fitted effect of over 50% in size
In short: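 Readout is CellTiter-Fluor fluorescence from PXR-Luc HepG2 cells. Plated cells rested 5hr, then were treated with compounds for 24hr at 37C and 5% CO2, with reagent present during the last hour.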

[2] = Caspase-3/7 induction in HepG2 cells by small molecules, qHTS assay (AID 1346978); further: nearly all actives have a fitted effect of over 15% in size
In short: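 Wild-type HepG2 cells (2,000/well) were settled 5 h at 37 C, 5% CO2, then exposed to compounds in DMSO for 17 h. Caspase-3/7 activity was read by luminescence 30 min after adding Caspase-Glo 3/7 reagent at room temperature.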

[3] = Caspase-3/7 induction in CHO-K1 cells by small molecules, qHTS cell viability counter screen (AID 1346979); further: nearly all actives have a fitted effect of over 35% in size
In short: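 To flag cytotoxic compounds, treated CHO-K1 wild-type cells were given CellTiter-Fluor at 16hr and read fluorescently after 1hr at 37C; the caspase-3/7 luminescence was measured in these same wells.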

[4] = Caspase-3/7 induction in CHO-K1 cells by small molecules, qHTS assay (AID 1346980); further: nearly all actives have a fitted effect of over 15% in size
In short: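 Wild-type cells were seeded at 1,500 per well and settled 5 hr at 37 C, 5% CO2, then exposed to DMSO-dissolved compounds for 17 hr. Caspase-Glo 3/7 reagent was added, and luminescence was read after 30min at room temperature.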

[5] = Caspase-3/7 induction in HepG2 cells by small molecules, qHTS cell viability counter screen (AID 1346981); further: series mostly up to about 92 µM; nearly all actives have a fitted effect of over 30% in size
In short: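 In this quantitative HTS counter screen, compounds delivered in DMSO were left on unmodified HepG2 cells for 16 hr at 37 C. Viability was then determined fluorometrically with CellTiter-Fluor, in parallel with caspase-3/7 induction in the same wells.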

[6] = target: Nuclear receptor subfamily 1 group I member 2 (Homo sapiens) (UniProt O75469); experiment: Human pregnane X receptor (PXR) small molecule agonists, qHTS assay (AID 1346982); further: nearly all actives have a fitted effect of over 35% in size; further: potency means the concentration at half of the fitted maximal effect
In short: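 Reporter HepG2 cells expressing PXR-Luc are cultured in charcoal-stripped FBS (5%), treated with compounds for 24 hr at 37 C, and assayed by ONE-Glo luminescence after 30 min at room temperature.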

[7] = target: Nuclear receptor subfamily 1 group I member 2 (Rattus norvegicus) (UniProt Q9R1A7); experiment: Rat pregnane X receptor (rPXR) activation by small molecules, qHTS assay (AID 1346983); conditions: rPXR luciferase reporter cells, One-Glo luminescence, 24 h; stronger effect = higher value; further: nearly all actives have a fitted effect of over 20% in size
In short: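 Cell-based rPXR luciferase reporter assay, 2,000 cells per well, rested 5hr at 37 C before compound addition in DMSO, then 24 hr at 37 C. One-Glo reagent was added and luminescence read after 30 min at room temperature.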

[8] = target: Nuclear receptor subfamily 1 group I member 2 (Homo sapiens) (UniProt O75469); experiment: CYP3A4 induction through human pregnane X receptor (PXR) by small molecules, qHTS assay (AID 1346984); further: nearly all actives have a fitted effect of over 40% in size
In short: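 Induction measured in HepG2-based DPX-2 cells co-expressing human PXR and a CYP3A4 promoter-driven luciferase. After a 24-hour compound exposure, cells received CYP3A4 luciferin substrate at 3uM final for 3 hours, and light output was then recorded.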

[9] = target: Nuclear receptor subfamily 1 group I member 2 (Homo sapiens) (UniProt O75469); experiment: Human pregnane X receptor (PXR) activation by small molecules, qHTS assay (AID 1346985); further: nearly all actives have a fitted effect of over 40% in size
In short: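 DPX-2 cells (HepG2 co-transfected with a PXR response element and a CYP3A4-promoter luciferase construct) were seeded at 2,000 per well, rested 5 hr at 37C, then exposed to DMSO-dissolved compounds for 24 hr. Activation was read as luciferase luminescence.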

[10] = target: Cytochrome P450 2D6 (Homo sapiens) (UniProt P10635); experiment: Cytochrome P450 Family 2 Subfamily D Member 6 (CYP2D6) small molecule antagonists: luciferase reporter qHTS assay (AID 1671196); further: nearly all actives have a fitted effect of over 50% in size; further: potency means the concentration at half of the fitted maximal effect
In short: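 Test chemicals meet CYP2D6 plus proluciferin substrate (10 min, RT); NADPH regenerating solution then drives turnover for 1 h. Detection reagent halts the reaction; luminescence measured after 20 min.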

[11] = target: Cytochrome P450 2C19 (Homo sapiens) (UniProt P33261); experiment: Cytochrome P450 Family 2 Subfamily C Member 19 (CYP2C19) small molecule antagonists: luciferase reporter qHTS assay (AID 1671197); further: nearly all actives have a fitted effect of over 65% in size; further: potency means the concentration at half of the fitted maximal effect
In short: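 Relative luminescence units recorded 20 min after the detection reagent stopped a 1 h, 37C CYP2C19 reaction on proluciferin substrate, which was started by NADPH regeneration following 10 min room-temperature compound preincubation; ketoconazole positive control.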

[12] = target: Cytochrome P450 2C9 (Homo sapiens) (UniProt P11712); experiment: Cytochrome P450 Family 2 Subfamily C Member 9 (CYP2C9) small molecule antagonists: luciferase reporter qHTS assay (AID 1671198); further: nearly all actives have a fitted effect of over 50% in size; further: potency means the concentration at half of the fitted maximal effect
In short: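 CYP2C9 activity was measured with a P450-Glo proluciferin substrate. Enzyme–substrate mix was held with compound for 10 min at room temperature, then NADPH regeneration solution was added for 1 h at 37C. Luciferin product was read as luminescence.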

[13] = target: Cytochrome P450 1A2 (Homo sapiens) (UniProt P05177); experiment: Cytochrome P450 Family 1 Subfamily A Member 2 (CYP1A2) small molecule antagonists: luciferase reporter qHTS assay (AID 1671199); further: nearly all actives have a fitted effect of over 50% in size; further: potency means the concentration at half of the fitted maximal effect
In short: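 Steps: enzyme-substrate mix dispensed; test compounds and furafylline control pinned in; 10 min room temperature; NADPH regeneration solution added, 1 h; reaction stopped with luciferin detection reagent; luminescence read after 20 min.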

[14] = target: Voltage-gated inwardly rectifying potassium channel KCNH2 (Homo sapiens) (UniProt Q12809); experiment: Human Ether-a-go-go-Related Gene (hERG) channel small molecule antagonists: fluorescence cell-based qHTS assay (AID 1671200)
In short: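 Measured: Tl+ flux via fluorescence (480/540 nm) in hERG-expressing U2OS cells after 1 h dye loading at room temperature.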

[15] = target: Cytochrome P450 3A4 (Homo sapiens) (UniProt P08684); experiment: Cytochrome P450 Family 3 Subfamily A Member 4 (CYP3A4) small molecule antagonists: luciferase reporter qHTS assay (AID 1671201)
In short: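 Setup: enzyme-substrate mix, compound pin transfer, 10 min RT. Reaction: NADPH regeneration solution, 1 h RT. Readout: detection reagent stops turnover, luminescence measured after 20 min, expressed in relative luminescence units.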

[16] = target: Thyrotropin-releasing hormone receptor (Homo sapiens) (UniProt P34981); experiment: qHTS assay to identify small molecule agonists of the thyrotropin-releasing hormone receptor (TRHR) signaling pathway (AID 1346891; calls by dose curve;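 further: HEK293 cells expressing TRHR with calcium dye readout; series mostly up to about 58 µM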)
In short: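 In 1536-format, 1500 TRHR-Hek293 cells per well grew 18 h, took up calcium dye for 2 h at 37 °C, received compound, and were read kinetically; 15-point titrations, triplicates.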
On the % scale 0 is the no-effect control and ±100 the full control effect.

Sequence of Cytochrome P450 2C9 (Homo sapiens) (P11712 whole entry, looked up): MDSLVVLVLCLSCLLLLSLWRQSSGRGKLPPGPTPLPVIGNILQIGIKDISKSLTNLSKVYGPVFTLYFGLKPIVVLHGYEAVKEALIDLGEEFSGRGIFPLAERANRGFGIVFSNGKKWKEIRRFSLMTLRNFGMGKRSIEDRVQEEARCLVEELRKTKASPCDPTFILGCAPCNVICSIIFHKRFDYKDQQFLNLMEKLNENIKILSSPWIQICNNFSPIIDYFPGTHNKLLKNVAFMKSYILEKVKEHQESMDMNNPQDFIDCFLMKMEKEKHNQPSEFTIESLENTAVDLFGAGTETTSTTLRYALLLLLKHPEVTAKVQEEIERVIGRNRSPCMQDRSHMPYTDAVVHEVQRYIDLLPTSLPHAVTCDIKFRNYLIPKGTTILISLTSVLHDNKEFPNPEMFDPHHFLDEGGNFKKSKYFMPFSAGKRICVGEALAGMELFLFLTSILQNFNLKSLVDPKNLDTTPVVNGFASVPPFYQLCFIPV
Sequence of Cytochrome P450 3A4 (Homo sapiens) (P08684 whole entry, looked up): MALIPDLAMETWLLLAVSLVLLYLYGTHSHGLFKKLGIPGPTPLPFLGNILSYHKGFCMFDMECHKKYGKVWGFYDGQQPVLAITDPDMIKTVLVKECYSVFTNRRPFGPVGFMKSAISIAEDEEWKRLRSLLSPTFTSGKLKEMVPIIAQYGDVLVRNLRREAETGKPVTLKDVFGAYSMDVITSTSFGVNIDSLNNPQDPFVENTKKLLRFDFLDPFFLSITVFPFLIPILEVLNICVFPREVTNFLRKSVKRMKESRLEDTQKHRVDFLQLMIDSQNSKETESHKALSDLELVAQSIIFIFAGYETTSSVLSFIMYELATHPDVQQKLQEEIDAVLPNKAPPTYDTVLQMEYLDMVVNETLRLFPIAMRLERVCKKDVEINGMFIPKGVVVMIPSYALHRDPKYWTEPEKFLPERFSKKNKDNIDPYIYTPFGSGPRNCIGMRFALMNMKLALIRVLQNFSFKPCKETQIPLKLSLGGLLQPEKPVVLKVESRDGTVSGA
Sequence of Voltage-gated inwardly rectifying potassium channel KCNH2 (Homo sapiens) (Q12809 whole entry, looked up): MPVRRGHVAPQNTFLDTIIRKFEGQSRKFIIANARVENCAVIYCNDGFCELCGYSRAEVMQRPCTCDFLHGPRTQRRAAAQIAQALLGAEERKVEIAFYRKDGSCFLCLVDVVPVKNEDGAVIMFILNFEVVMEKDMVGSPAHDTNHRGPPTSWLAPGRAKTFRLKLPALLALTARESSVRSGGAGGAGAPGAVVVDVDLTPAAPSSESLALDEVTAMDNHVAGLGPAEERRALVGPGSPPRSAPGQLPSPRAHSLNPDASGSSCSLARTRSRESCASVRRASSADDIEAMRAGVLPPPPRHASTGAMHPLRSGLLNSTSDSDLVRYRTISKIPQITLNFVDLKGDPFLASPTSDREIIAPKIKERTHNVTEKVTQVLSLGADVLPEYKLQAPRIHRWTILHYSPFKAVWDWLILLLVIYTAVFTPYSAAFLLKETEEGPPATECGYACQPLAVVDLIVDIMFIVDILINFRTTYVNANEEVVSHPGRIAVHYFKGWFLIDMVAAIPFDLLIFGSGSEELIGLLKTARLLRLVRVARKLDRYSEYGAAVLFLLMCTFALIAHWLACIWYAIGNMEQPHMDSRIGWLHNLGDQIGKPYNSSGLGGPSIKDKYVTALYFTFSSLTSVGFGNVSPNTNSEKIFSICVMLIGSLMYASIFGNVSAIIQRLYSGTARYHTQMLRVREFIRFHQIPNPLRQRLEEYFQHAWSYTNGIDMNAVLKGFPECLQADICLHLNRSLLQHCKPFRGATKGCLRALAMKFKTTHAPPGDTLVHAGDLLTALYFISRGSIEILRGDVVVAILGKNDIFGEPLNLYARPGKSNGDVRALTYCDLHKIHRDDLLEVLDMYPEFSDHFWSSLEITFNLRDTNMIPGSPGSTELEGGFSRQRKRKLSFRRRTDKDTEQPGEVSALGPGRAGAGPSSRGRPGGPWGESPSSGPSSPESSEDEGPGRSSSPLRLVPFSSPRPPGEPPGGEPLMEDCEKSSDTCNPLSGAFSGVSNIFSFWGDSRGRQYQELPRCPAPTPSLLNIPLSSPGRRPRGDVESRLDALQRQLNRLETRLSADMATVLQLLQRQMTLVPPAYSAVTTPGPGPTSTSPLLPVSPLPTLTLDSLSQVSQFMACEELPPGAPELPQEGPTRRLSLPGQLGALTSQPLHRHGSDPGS
Sequence of Cytochrome P450 2C19 (Homo sapiens) (P33261 whole entry, looked up): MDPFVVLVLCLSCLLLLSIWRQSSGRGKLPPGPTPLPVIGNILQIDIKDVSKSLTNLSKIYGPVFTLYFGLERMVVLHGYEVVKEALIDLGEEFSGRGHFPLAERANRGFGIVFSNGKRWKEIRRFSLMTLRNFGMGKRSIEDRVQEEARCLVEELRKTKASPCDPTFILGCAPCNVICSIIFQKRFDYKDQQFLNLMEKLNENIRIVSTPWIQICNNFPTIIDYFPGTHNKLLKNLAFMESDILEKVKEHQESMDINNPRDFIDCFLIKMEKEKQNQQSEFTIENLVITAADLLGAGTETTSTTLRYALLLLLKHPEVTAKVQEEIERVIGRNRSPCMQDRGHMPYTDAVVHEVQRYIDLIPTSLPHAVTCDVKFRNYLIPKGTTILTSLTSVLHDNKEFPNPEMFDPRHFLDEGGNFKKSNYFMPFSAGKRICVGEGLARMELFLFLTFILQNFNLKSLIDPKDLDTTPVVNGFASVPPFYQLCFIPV
Sequence of Cytochrome P450 2D6 (Homo sapiens) (P10635 whole entry, looked up): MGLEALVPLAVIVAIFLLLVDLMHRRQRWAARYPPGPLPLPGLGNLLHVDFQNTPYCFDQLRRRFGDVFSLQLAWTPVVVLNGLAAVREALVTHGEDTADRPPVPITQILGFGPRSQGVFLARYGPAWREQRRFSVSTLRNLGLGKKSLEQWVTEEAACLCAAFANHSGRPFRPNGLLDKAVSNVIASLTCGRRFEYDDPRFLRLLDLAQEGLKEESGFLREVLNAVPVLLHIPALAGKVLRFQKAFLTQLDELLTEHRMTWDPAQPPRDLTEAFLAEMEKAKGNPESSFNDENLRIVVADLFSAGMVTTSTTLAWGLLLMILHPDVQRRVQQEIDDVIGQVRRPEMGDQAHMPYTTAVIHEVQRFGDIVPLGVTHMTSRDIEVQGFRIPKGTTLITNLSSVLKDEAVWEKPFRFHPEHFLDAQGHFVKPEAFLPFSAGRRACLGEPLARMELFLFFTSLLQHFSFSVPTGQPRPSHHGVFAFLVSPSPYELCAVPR
Sequence of Nuclear receptor subfamily 1 group I member 2 (Rattus norvegicus) (Q9R1A7 whole entry, looked up): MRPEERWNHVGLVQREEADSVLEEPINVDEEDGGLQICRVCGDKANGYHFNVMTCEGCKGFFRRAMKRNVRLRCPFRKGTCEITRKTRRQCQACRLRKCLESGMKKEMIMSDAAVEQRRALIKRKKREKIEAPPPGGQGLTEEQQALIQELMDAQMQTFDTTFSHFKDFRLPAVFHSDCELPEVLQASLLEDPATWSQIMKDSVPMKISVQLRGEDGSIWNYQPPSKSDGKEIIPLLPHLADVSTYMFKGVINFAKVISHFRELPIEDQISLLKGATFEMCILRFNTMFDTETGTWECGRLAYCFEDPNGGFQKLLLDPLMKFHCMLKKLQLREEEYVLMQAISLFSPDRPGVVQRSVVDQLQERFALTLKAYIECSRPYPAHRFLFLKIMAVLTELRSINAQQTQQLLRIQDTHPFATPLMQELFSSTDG
Sequence of Cytochrome P450 1A2 (Homo sapiens) (P05177 whole entry, looked up): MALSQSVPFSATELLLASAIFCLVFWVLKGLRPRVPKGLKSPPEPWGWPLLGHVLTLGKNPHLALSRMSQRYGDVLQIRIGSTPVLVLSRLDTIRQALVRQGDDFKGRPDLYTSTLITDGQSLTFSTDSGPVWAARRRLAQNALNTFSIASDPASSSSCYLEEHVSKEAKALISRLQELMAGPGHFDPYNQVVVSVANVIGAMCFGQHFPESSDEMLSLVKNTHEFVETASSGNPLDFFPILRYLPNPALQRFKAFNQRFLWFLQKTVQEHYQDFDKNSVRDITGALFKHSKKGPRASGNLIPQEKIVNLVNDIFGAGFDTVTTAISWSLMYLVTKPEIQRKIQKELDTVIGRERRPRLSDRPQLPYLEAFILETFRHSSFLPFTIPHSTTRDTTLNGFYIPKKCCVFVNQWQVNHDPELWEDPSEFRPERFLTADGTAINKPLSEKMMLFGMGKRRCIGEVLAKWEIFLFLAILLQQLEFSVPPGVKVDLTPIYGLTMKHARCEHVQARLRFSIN
Sequence of Thyrotropin-releasing hormone receptor (Homo sapiens) (P34981 whole entry, looked up): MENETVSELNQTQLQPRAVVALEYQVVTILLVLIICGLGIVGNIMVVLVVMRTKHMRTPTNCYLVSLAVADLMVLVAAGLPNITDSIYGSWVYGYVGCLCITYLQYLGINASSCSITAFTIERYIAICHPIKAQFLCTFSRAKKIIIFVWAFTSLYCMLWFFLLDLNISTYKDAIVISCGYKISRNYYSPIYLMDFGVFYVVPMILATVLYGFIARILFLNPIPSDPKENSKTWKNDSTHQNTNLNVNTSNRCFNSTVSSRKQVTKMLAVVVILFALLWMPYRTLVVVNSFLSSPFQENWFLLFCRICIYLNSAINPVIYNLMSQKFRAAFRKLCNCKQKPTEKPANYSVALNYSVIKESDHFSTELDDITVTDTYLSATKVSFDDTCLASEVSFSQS
Sequence of Nuclear receptor subfamily 1 group I member 2 (Homo sapiens) (O75469 whole entry, looked up): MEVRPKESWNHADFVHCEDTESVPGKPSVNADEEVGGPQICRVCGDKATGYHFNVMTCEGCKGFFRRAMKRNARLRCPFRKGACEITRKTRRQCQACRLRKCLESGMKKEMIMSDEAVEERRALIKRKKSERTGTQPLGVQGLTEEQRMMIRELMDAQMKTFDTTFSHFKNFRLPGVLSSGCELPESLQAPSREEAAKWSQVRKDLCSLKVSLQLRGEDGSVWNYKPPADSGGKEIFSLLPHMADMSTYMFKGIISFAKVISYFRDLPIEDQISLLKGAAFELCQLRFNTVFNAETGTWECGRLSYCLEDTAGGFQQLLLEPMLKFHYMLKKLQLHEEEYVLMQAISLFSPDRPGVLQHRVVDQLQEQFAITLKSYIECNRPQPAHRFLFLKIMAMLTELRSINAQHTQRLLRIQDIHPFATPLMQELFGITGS

CC(C)(Oc1ccc(CCNC(=O)c2ccc(Cl)cc2)cc1)C(=O)O
active: Potency [12] 28.3 µM and 13.8 µM
inactive: Potency [1] | Potency [2] | Potency [3] | outcome [4] | Potency [5] | Potency [6] | max activation [7] -0.19% | Potency [8] | outcome [9] | Potency [10] | Potency [11] | Potency [13] | Potency [14] | Potency [15]

CC(C)(C#N)c1cc(Cn2cncn2)cc(C(C)(C)C#N)c1
inactive: Potency [1] | Potency [2] | Potency [3] | outcome [4] | Potency [5] | max activation [7] 0.273% | Potency [10] | Potency [14]
active: Potency [11] 21.8 µM and 15.5 µM | Potency [12] 9.75 µM and 8.71 µM | Potency [13] 9.75 µM and 15.5 µM

CCO[Si](CCCN)(OCC)OCC
inactive: Potency [1] | Potency [2] | Potency [3] | outcome [4] | Potency [5] | Potency [10] | Potency [11] | Potency [12] | Potency [13] | Potency [14] | Potency [15]

CN/C(=C\[N+](=O)[O-])NCCSCc1csc(CN(C)C)n1
inactive: Potency [1] | Potency [2] | outcome [4] | Potency [5] | Potency [6] | max activation [7] -2.39% | Potency [8] | outcome [9] | Potency [12] | Potency [13] | Potency [14] | Potency [15]
35.6 µM (active) and inactive: Potency [10]

CC(C)OP(=O)(CP(=O)(OC(C)C)OC(C)C)OC(C)C
inactive: Potency [1] | Potency [2] | outcome [4] | Potency [5] | Potency [10] | Potency [12] | Potency [13] | Potency [14]
35.6 µM (active) and inactive: Potency [11]
27.3 µM (active) and inactive: Potency [6]

CC(C)c1cccc(C(C)C)c1
inactive: Potency [1] | Potency [2] | Potency [3] | outcome [4] | Potency [5] | Potency [6] | Potency [10] | Potency [12] | Potency [13] | Potency [14] | Potency [15]

C=CCCCCCCCCC(=O)O
active: Potency [12] 39.9 µM
inactive: Potency [1] | Potency [2] | Potency [3] | outcome [4] | Potency [5] | Potency [6] | max activation [7] -1.23% | Potency [8] | outcome [9] | Potency [10] | Potency [11] | Potency [13] | Potency [14] | Potency [15]

CC(C)(C)c1cc(Cc2cc(C(C)(C)C)c(O)c(C(C)(C)C)c2)cc(C(C)(C)C)c1O
inactive: outcome [16] | Potency [1] | outcome [4] | Potency [5] | Potency [10] | Potency [11] | Potency [12] | Potency [14] | Potency [15]
inactive and 71 µM (active): Potency [13]

O=C1c2ccccc2CCc2ccccc21
inactive: Potency [1] | Potency [2] | Potency [3] | outcome [4] | Potency [5] | Potency [10] | Potency [14] | Potency [15]
active: Potency [11] 18.2 µM and 7.76 µM | Potency [12] 36.3 µM | Potency [13] 1.45 µM and 1.62 µM

COCCCN
inactive: outcome [16] | Potency [1] | outcome [4] | Potency [5] | Potency [10] | Potency [11] | Potency [12] | Potency [13] | Potency [14] | Potency [15]
